In PubChem BioAssay (NCATS) one finds Potency data, which are given here for 40 compounds.

Results filed as inconclusive are left out. Where a call stands in place of a potency, no number is given. The source made the active and inactive calls. Calls follow the shape of the dose curve; as a rule, active = well fitted cell-killing curve with a large enough effect; inconclusive = small, poorly fitted or top-dose-only effect; inactive = flat fitted curve, though single readings scatter.

This experiment in a line: Cell Viability - LYMP2-014 (AID 983).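 Also: cells exposed to compound for 24 h at 37 °C; nearly all actives have a fitted effect of over 50% in size.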 The settings on record: LYMP2-014 lymphoblastoid cells, viability qHTS; series mostly up to 92.2 µM. The text has this: NIH Chemical Genomics Center [NCGC]
NIH Molecular Libraries Screening Centers Network [MLSCN]
National Institutes of Environmental Health Sciences [NIEHS]
National Toxicology Program [NTP]
We have developed a 1536-well cell-based assay for quantitative high throughput screening (qHTS) against a number of cell lines to determine in vitro cytotoxicity of small molecules. This particular assay uses a human lymphoblastoid cell line (LYMP2-014) purchased from Coriell Institute for Medical Research.
NCGC Assay Protocol Summary:
The CellTiter-Glo luminescent cell viability assay (Promega) is a homogeneous method to measure the number of viable cells in culture. The end point readout of this assay is based on quantitation of intracellular ATP, an indicator of metabolic activity, using the luciferase reaction. Luciferase catalyzes the oxidation of beetle Luciferin to oxyluciferin and light in the presence of ATP. The luminescent signal is proportional to amount of ATP present.
Using the CellTiter-Glo luminescent cell viability assay, the amount of cellular ATP was measured in the lymphoblastoid cell line with complete culture medium following compound treatment for 24 hours. The assay was performed in opaque white Kalypsys 1536-well plates. In the screen, tetraoctylammonium bromide was used as positive control. Library compounds were measured for their ability to cause acute toxicity in the cell line, as reflected by a decrease in intracellular ATP levels, in a concentration-dependent manner. […] AC50 values were determined from concentration-response data modeled with the standard Hill equation.
qHTS protocol for CellTiter Glo lymphoblastoid cellular assay
[Step] [Parameter] [Value] [Description]
1. Reagent; 5 uL; 2500 lymphoblastoid cells/well
2. Time; 5 hr; 37 C incubation
4. Controls; 23 nL; Tetraoctylammonium bromide 6.4pM to 92 uM
5. Time; 24 hr; 37 C incubation
6. Reagent; 5 uL; CellTiter Glo reagent
7. Time; 30 min; Room Temperature
8. Detection; Luminescence; Viewlux plate reader
Keywords: cell viability, cytotoxicity, lymphoblastoid cell line, luminescence, NTPHTS, NTPHTS_NCGC, NIEHS, DSSTox, MLSMR, MLSCN, NIH Roadmap, qHTS, NCGC
With `Clc1ccc(Cl)c(Cl)c1Cl`, the Potency result was “inactive”. As for `Cc1cc(C)c(N)cc1C`, the Potency entry was “inactive”. For the compound `C=C(C)C(N)=O`, the Potency result is “inactive”. As for `Oc1c(Cl)ccc(Cl)c1Cl`, the entry is “inactive”; as for `CCCC=O`, “inactive”. The entry for `CCC(C)=O` is “inactive”; for `Cc1cc(C2(c3cc(C)c(O)cc3C)OS(=O)(=O)c3ccccc32)c(C)cc1O` it is “inactive”; for `O=Cc1ccc(C(=O)O)cc1` it is “inactive”. Turning to `CC(=O)Nc1ccc(N)cc1`, the Potency result was “inactive”. As for `CCOC(C)(C)C`, the entry is “inactive”. As for `OC/C(Br)=C(\Br)CO`, the entry is “inactive”. As for `c1ccc(Oc2ccccc2)cc1`, the entry is “inactive”.

As to `O=[N+]([O-])c1cccc(C(F)(F)F)c1`, the Potency result is “inactive”. For the compound `FB(F)F`, the Potency entry was “inactive”. The entry for `Oc1cccc(Nc2ccccc2)c1` is “inactive”; for `NC(=O)CCCCC(N)=O` it is “inactive”. Consider `Cc1ccc(C)cc1`, for which the Potency entry is “inactive”.

As to `COC(=O)CC#N`, the Potency result was “inactive”. `Cc1ccc(N(C)C)cc1`: the Potency entry is “inactive”. The entry for `C/C=C(/C)C#N` is “inactive”. The entry for `c1ccc2c(c1)Oc1ccccc1S2` is “inactive”; for `Cc1ccc(C(=O)O)cc1` it is “inactive”.

In the case of `CCCC(Cl)CCCC(Cl)CCC(Cl)CCC(Cl)CCC(Cl)CCCC(Cl)CCC` (stereo not given), the Potency entry is “inactive”. As for `O=Nc1ccc(NO)cc1`, the entry is “inactive”; as for `CCCCC(CC)CO` (stereo not given), “inactive”. As for `O=Cc1ccc(Cl)cc1`, the entry is “inactive”; as for `ClCCl`, “inactive”. The entry for `Cc1cccc([N+](=O)[O-])c1C(=O)O` is “inactive”; for `Cc1ccc2c(c1[N+](=O)[O-])C(=O)c1ccccc1C2=O` it is “inactive”. Take `N#Cc1ccccc1`: the Potency entry is “inactive”. As for `C1CCOC1`, the entry is “inactive”; as for `C=C(C)C(=O)OCC(C)C`, “inactive”. As for `CCC1CO1` (stereo not given), the entry is “inactive”; as for `COC(=O)CCCC(=O)OC`, “inactive”. In the case of `Cc1ccc(Cl)cc1`, the Potency result is “inactive”.

For `O=Cc1c(Cl)cccc1Cl`, the Potency entry was “inactive”. As to `Cc1cccc(C)c1O`, the Potency entry was “inactive”. As for `CCOCC(=O)O`, the entry is “inactive”; as for `CC(=O)OCCC(C)C`, “inactive”.

Regarding `O=Cc1ccc(CO)o1`, the Potency result was “inactive”.
